# Results from PubChem BioAssay (NCI).
# About 83,000 compounds went through this panel and 20% of them were active in at least one assay; those are over-represented in the sample as a whole.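 Activity criterion: percent growth below 10, measured after cells in 96-well plates were exposed to a single compound concentration for 48 hours.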 Values without a mark were called inactive. Active and inactive are the calls of the source.
# System: SR leukemia
# Assay: NCI-60 one-dose screen, 48 h (100 = growth as untreated, 0 = no growth, -100 = all killed)
# Settings: 10 µM unless noted
# Protocol: Growth inhibition of the SR human tumor cell line is measured as a screen for anti-cancer activity. Cells are grown in 96 well plates and exposed to the test compound for 48 hours. Compounds are tested at a single concentration, which is 10^-5 M for most compounds. The reported endpoint is percent growth (GI% or GIPRCNT), where numbers from 0 - 100% represent growth inhibition, and numbers from -100% - 0 represent cell death. For example, a value of 40 represents 60% growth inhibition. A value of 0 means no net growth occurred over the course of the experiment. A value of -40 indicates 40% of cells at the beginning of the experiment died by the end of the experiment. A value of -100 means all cells are dead at the end of the experiment.
# NCI-60 Human Tumor Cell Lines Screen was performed using the standard one-dose NCI protocol, which is described in more detail at https://dtp.cancer.gov/discovery_development/nci-60/default.htm.
# Compounds with GIPRCNT values below 10 were considered active. Activity score was based on GIPRCNT using the following formula: […]
# Score is 0 for GIPRCNT values of 100 or above, 50 for GIPRCNT values of 0, and 100 for GIPRCNT values of -100.
row,SMILES,growth
1,CC1O[C@@H](OC2[C@H](OC(=O)/C=C/c3ccc(O)c(O)c3)C(COC3O[C@H](C)C(O)C(O)[C@@H]3O)O[C@@H](OCCc3ccc(O)c(O)c3)[C@H]2O)[C@@H](O)C(O)[C@H]1O (stereo not given in full),105%
2,Cc1cc(NCCCCNc2ccnc3cc(Cl)ccc23)nc(Nc2ccc(C(=O)N3CCCCC3)cc2)n1,-29% (active)
3,N/C(=N\c1nc2ccccc2s1)NC(=O)Nc1cccc(Cl)c1,14.8%
4,Cc1ccc(Cc2cnc(NC(=O)c3ccc4noc(-c5ccccc5)c4c3)s2)cc1,85%
5,COc1ccc(-c2cc(-c3ccc(Nc4nc(Nc5ccc(Cl)cc5)nc(Nc5ccc(Cl)cc5)n4)cc3)nc(N)c2C#N)cc1,5.37% (active)
6,O=C(O)C1CCC(=O)N1C(=O)OCc1ccccc1 (stereo not given),89.4%
7,Cc1c(C)c2c(c(C)c1OCC(=O)O)CC[C@@](C)(CCC[C@@H](C)CCC[C@@H](C)CCCC(C)C)O2,0.521% [50 µM] (active)
8,Fc1ccc(CNc2c3ccccc3nc3ccccc23)cc1F,17%
9,CC(=O)[C@@H]1CC[C@]2(COS(=O)(=O)c3ccc(C)cc3)CC[C@]3(C)[C@H](CC[C@@H]4[C@@]5(C)CCCNC(C)(C)[C@@H]5CC[C@]43C)[C@@H]12,-24.6% (active)
10,NS(=O)(=O)c1cnccc1Oc1cccc2cccnc12,86%
11,CCCCCc1nc2c(c3c1CCCC3)CCCC2,31.8%
12,COC(=O)[C@]12CC[C@@H](C)[C@H](C)[C@@H]1C1=CC[C@@H]3[C@@]4(C)C(C=O)=C[C@@](C)(CO)[C@@H]4[C@H](O)C[C@@]3(C)[C@]1(C)CC2,-20.4% (active)
13,C[C@H](NC(=O)[C@@H]1CSSC[C@@H](NC(=O)c2nc3ccccc3cc2O)C(=O)NCC(=O)N1C)c1ccccc1,-17.5% (active)
14,Cn1c2c(c3ccc(Cl)c(Cl)c31)C(C#N)C1(CCNCC1)NC2=O (stereo not given),13.6%
15,N#C/C(=C\c1ccc(Br)cc1)n1nnc2cc(F)c(F)cc21,6.06% (active)
16,CN(C)CC1=NC2SC=C(c3ccccc3)C2C(=O)N1CC#N (stereo not given),70.4%
17,C[C@@]1(CCC#N)[C@H]2CC[C@@H]3[C@H]4[C@H](C(=O)/C=C/c5cccnc5)CC[C@]4(C#N)CC[C@@]3(C)[C@]2(C)CC[C@H]1C(=O)/C=C/c1cccnc1,12.9%
18,O=C1/C(=C/c2ccc(F)cc2)C=C(c2ccccc2)N1CCc1ccccc1,46.5%
19,N=C(N)c1ccc(-c2ccc(-c3cncc4ccccc34)s2)s1,-29.3% (active)
20,NC(=O)c1ccc[n+](Cc2ccc(Cl)cc2Cl)c1,7.84% (active)

row,SMILES,growth
1,Cc1ccc(NCCN(C)C)c2c(=O)c3ccccc3sc12,17%
2,COC(=O)c1c2c(c(C)[n+]([O-])c1C)C(=O)C(NCc1ccc(F)cc1)=CC2=O,9.28% (active)
3,COc1ccc(C2=Nc3c(N)ncnc3NC(c3ccc4c(c3)OCO4)C2)cc1 (stereo not given),96.5%
4,COc1cccc(C(=O)NCCCNc2cc(-c3cn(-c4ccccc4)nc3-c3cccc(OC)c3)ccn2)c1,8.19% (active)
5,O=[N+]([O-])c1ccc(-c2cc(-c3ccc(Nc4nc(Nc5ccc(Cl)cc5)nc(Nc5ccc(Cl)cc5)n4)cc3)no2)cc1,14.5%
6,NC1=NCc2nc3ccccc3c(=O)n2C1,93.1%
7,Cn1cc(-c2csc(-c3ccccc3)n2)c2cccnc21,0.511% [100 µM] (active)
8,Cc1ccc(N(C(=O)CCc2c[nH]c3ccccc23)[C@H](C(=O)Nc2ccc(Cl)cc2)c2cccc([N+](=O)[O-])c2)cc1,72.9%
9,CC(=O)n1c(-c2ccc(Cl)cc2)nc2c(c1=O)C(c1ccc(Cl)cc1)c1sc3c(Cl)cccc3c1O2 (stereo not given),-14.9% (active)
10,N#Cc1c(-c2ccccc2)cc(-c2ccc(Nc3nc(Nc4ccc(F)cc4)nc(Nc4ccc(F)cc4)n3)cc2)nc1N,0.591% (active)
11,O=C(NCCCNc1cc(-c2cn(-c3ccccc3)nc2-c2cccc(O)c2)ccn1)c1ccc(F)cc1,-26.4% (active)
12,Cc1cc[c-]cc1.Fc1c[c-]c(-c2ccccn2)c(F)c1.[Pt+2].c1ccc(P(C[PH+](c2ccccc2)c2ccccc2)c2ccccc2)cc1,16.8%
13,CC(=O)N1N=C(c2ccc(Nc3nc(Nc4ccc(F)cc4)nc(Nc4ccc(F)cc4)n3)cc2)CC1c1cccc([N+](=O)[O-])c1 (stereo not given),22.4%
14,C=CCn1c(C)nc2cc(Nc3nc(Cl)nc4ccccc34)ccc21,94.7%
15,O=C1CCc2c(sc3[nH]c(=S)n(-c4ccc(OC(F)(F)F)cc4)c(=O)c23)C1,35.8%
16,N#CC1=C(/N=C/c2ccccc2)Oc2c(ccc3ccccc23)C1c1ccccc1 (stereo not given),19.2%
17,COc1ccc2c(c1)CCCN2c1c2ccccc2nc2ccccc12,12.5%
18,COc1ccccc1NC(=O)N/C(N)=N/c1nc2ccccc2s1,9.32% (active)
19,CN1CCN(CC(=O)Nc2nc(-c3cccc(NS(=O)(=O)c4cccc5c(N(C)C)cccc45)c3)cs2)CC1,11.5%
20,Cc1ccc2nc(NC(=O)CSc3nc(-c4ccccc4)c(C#N)c(=O)n3Cc3ccccc3)sc2c1,44.5%
